Active and inactive are the calls of the source. Unless noted, calls follow the shape of the dose curve; as a rule, active = well fitted curve in the direction sought with a large enough effect in the repeat runs; inconclusive = weak or mixed curves; inactive = no such curve, though single readings can be large; an effect the other way counts as inactive or inconclusive.

Assay [1] is described as follows: qHTS assay to identify small molecule antagonists of the glucocorticoid receptor (GR) signaling pathway - cell viability counter screen (AID 720693). Also: nearly all actives have a fitted effect of over 55% in size. Also: potency is read from the fitted curve at half-maximal effect. A general note: In qHTS, concentration-response curves come from the screen itself.
A short description of assay [2]: qHTS assay for identifying genotoxic compounds that show differential cytotoxicity against isogenic chicken DT40 cell lines with known DNA damage response pathways - wild type cell line (AID 743012). Also: nearly all actives have a fitted effect of over 60% in size. Also: potency is read from the fitted curve at half-maximal effect. Put shortly:
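First, wild type DT40 cells were plated at 300 per well and equilibrated about 0.5 h at 37 C/5% CO2. Next, compounds in DMSO were added and exposure lasted 40 h. Finally, CellTiter-Glo was added for 30 min at room temperature and luminescence recorded.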

The nature of assay [3]: qHTS assay for identifying genotoxic compounds that show differential cytotoxicity against isogenic chicken DT40 cell lines with known DNA damage response pathways - Rev3 mutant cell line (AID 743014). Also: nearly all actives have a fitted effect of over 55% in size. Also: potency is read from the fitted curve at half-maximal effect.
Assay [4] in a line: qHTS assay for identifying genotoxic compounds that show differential cytotoxicity against isogenic chicken DT40 cell lines with known DNA damage response pathways - Rad54/Ku70 mutant cell line (AID 743015). Also: nearly all actives have a fitted effect of over 60% in size. Also: potency is read from the fitted curve at half-maximal effect.
Assay [5] concerns the target Androgen receptor (Homo sapiens) (UniProt P10275). The assay is described as follows: qHTS assay to identify small molecule antagonists of the androgen receptor (AR) signaling pathway (AID 743035; active = well fitted inhibition curve with a large enough effect in the signal ratio in the repeat runs, not every such curve was filed as active; inconclusive = weak or mixed curves, or effect the other way; inactive = no such curve, though single readings can be large or run the other way; the % refers to the signal ratio; also: potency is read from the fitted curve at half-maximal effect). Put shortly: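 Beta-lactamase FRET read (2 h RT incubation with LiveBLAzer B/G) following 16 h of compound plus R1881 treatment of AR-UAS-bla HEK293 cells, which had been pre-incubated 4 h at 37C.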

A short description of assay [6]: qHTS assay to identify small molecule antagonists of the androgen receptor (AR) signaling pathway using the MDA cell line - cell viability counter screen (AID 743041; also: nearly all actives have a fitted effect of over 45% in size; also: potency is read from the fitted curve at half-maximal effect). Put shortly: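 MDA-kb2 AR-luc cells (MMTV-luciferase, AR/GR responsive) treated with compounds plus R1881 agonist for 16 h at 37C. CellTiter-Fluor added at 15.5 h; fluorescence read after 30 min in the same wells.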

In assay [7] the target is Androgen receptor (Homo sapiens) (UniProt P10275). The assay is described as follows: qHTS assay to identify small molecule antagonists of the androgen receptor (AR) signaling pathway using the MDA cell line (AID 743042; also: nearly all actives have a fitted effect of over 55% in size). The method, boiled down:
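MDA-kb2 breast carcinoma cells carrying MMTV-luciferase (AR/GR responsive) were co-treated with compounds and the agonist R1881 for 16 h at 37C. Inhibition read as ONE-Glo luminescence; CellTiter-Fluor fluorescence measured in parallel for cytotoxicity.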

Assay [8] in a line: qHTS assay to identify small molecule antagonists of the thyroid receptor (TR) signaling pathway - cell viability counter screen (AID 743064). Also: nearly all actives have a fitted effect of over 50% in size. Also: potency is read from the fitted curve at half-maximal effect. The method, boiled down: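 CellTiter-Fluor readout, 30 min at 37 °C/5% CO2, following 23.5 h incubation of GH3.TRE-Luc cells with test compound and 1 nM T3 (final).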
Assay [9] is described as follows: qHTS assay to identify small molecule antagonists of the thyroid receptor (TR) signaling pathway (AID 743065). Also: nearly all actives have a fitted effect of over 55% in size. Also: potency is read from the fitted curve at half-maximal effect. Put shortly: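 GH3.TRE-Luc rat pituitary cells (two TREs driving luciferase) were dosed with compound, then stimulated with 1 nM T3 (final) for 23.5 h at 37 C. ONE-Glo luminescence was the read-out, with CellTiter-Fluor fluorescence as the cytotoxicity counter-screen.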

In assay [10] the target is Estrogen receptor (Homo sapiens) (UniProt P03372). In words: qHTS assay to identify small molecule antagonists of the estrogen receptor alpha (ER-alpha) signaling pathway (AID 743069; active = well fitted curve in the direction sought with a large enough effect in the signal ratio in the repeat runs, not every such curve was filed as active; inconclusive = weak or mixed curves, or effect the other way; inactive = no such curve, though single readings can be large or run the other way; the % refers to the signal ratio; also: potency is read from the fitted curve at half-maximal effect). Put shortly: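 HEK293 ER-alpha-UAS-bla GripTite cells, held overnight in 2% charcoal-stripped FBS, 5,000 cells/well, preincubated 4 h, then compound plus 17beta-estradiol for 18 h at 37C. Beta-lactamase read by LiveBLAzer B/G FRET substrate, 2 h at room temperature.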
Sequence of Estrogen receptor (Homo sapiens) (P03372 whole entry, looked up): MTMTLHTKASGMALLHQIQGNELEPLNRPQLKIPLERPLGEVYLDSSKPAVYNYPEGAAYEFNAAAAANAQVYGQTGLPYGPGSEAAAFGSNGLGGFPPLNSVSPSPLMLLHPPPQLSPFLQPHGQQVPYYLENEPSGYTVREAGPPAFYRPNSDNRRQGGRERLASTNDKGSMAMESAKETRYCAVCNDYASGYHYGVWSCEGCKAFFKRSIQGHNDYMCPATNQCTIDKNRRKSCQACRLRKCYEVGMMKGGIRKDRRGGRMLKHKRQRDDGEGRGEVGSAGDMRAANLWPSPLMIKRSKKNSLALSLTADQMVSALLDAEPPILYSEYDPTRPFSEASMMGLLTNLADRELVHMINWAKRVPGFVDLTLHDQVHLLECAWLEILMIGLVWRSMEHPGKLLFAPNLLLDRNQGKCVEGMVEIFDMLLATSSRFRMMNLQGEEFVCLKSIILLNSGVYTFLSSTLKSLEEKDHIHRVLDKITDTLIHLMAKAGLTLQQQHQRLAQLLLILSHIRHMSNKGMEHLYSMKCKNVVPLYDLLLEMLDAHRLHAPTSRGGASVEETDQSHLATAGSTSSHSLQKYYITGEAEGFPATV

Assay [11] can be described thus: qHTS assay to identify small molecule antagonists of the estrogen receptor alpha (ER-alpha) signaling pathway - cell viability counter screen (AID 743074; calls by dose curve;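 also: HEK293 cells carrying ER-alpha-UAS-bla reporter stimulated with 17beta-estradiol; nearly all actives have a fitted effect of over 45% in size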).
The target in assay [12] is Estrogen receptor (Homo sapiens) (UniProt P03372). The assay is described as follows: qHTS assay to identify small molecule agonists of the estrogen receptor alpha (ER-alpha) signaling pathway (AID 743075; calls by dose curve; also: potency is read from the fitted curve at half-maximal effect).
Assay [13] shares this target. In words: qHTS assay to identify small molecule agonists of the estrogen receptor alpha (ER-alpha) signaling pathway using the BG1 cell line (AID 743079). Also: nearly all actives have a fitted effect of over 20% in size. Also: potency is read from the fitted curve at half-maximal effect.
Assay [14] in a line: qHTS assay to identify small molecule antagonists of the estrogen receptor alpha (ER-alpha) signaling pathway using the BG1 cell line - cell viability counter screen (AID 743081).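 Also: compound given together with 17beta-estradiol as the ER stimulus; nearly all actives have a fitted effect of over 45% in size.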 Also: potency is read from the fitted curve at half-maximal effect.
A further assay deals with Aromatase (Homo sapiens) (UniProt P11511). The assay is described as follows: qHTS assay to identify aromatase inhibitors (AID 743083). Also: nearly all actives have a fitted effect of over 55% in size. Also: potency is read from the fitted curve at half-maximal effect.
Sequence of Aromatase (Homo sapiens) (P11511 whole entry, looked up): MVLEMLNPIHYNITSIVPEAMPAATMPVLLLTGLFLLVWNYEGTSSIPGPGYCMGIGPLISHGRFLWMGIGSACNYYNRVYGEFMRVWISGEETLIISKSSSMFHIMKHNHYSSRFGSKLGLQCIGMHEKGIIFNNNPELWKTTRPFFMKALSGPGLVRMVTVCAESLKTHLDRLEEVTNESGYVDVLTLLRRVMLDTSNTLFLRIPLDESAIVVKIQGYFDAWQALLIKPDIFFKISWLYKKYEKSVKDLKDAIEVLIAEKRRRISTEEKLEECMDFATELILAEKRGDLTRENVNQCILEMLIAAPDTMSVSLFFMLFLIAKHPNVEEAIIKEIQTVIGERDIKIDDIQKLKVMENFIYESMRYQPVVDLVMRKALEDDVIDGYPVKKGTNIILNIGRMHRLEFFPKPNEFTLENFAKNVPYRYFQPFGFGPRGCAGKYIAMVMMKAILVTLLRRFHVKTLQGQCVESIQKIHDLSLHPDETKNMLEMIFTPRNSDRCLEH
Assay [15] in a line: qHTS assay to identify small molecule antagonists of the androgen receptor (AR) signaling pathway - cell viability counter screen (AID 743033; also: nearly all actives have a fitted effect of over 45% in size).
Assay [16] deals with Androgen receptor (Homo sapiens) (UniProt P10275). The assay is described as follows: qHTS assay to identify small molecule agonists of the androgen receptor (AR) signaling pathway using the MDA cell line (AID 743040; also: nearly all actives have a fitted effect of over 20% in size). Put shortly: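 MDA-kb2 breast carcinoma cells carrying MMTV-luciferase (responsive to AR and GR), plated 5 h then treated 16 h with compounds at 37C, 0% CO2. Read-out was ONE-Glo luminescence after 30 min at room temperature.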
Sequence of Androgen receptor (Homo sapiens) (P10275 whole entry, looked up): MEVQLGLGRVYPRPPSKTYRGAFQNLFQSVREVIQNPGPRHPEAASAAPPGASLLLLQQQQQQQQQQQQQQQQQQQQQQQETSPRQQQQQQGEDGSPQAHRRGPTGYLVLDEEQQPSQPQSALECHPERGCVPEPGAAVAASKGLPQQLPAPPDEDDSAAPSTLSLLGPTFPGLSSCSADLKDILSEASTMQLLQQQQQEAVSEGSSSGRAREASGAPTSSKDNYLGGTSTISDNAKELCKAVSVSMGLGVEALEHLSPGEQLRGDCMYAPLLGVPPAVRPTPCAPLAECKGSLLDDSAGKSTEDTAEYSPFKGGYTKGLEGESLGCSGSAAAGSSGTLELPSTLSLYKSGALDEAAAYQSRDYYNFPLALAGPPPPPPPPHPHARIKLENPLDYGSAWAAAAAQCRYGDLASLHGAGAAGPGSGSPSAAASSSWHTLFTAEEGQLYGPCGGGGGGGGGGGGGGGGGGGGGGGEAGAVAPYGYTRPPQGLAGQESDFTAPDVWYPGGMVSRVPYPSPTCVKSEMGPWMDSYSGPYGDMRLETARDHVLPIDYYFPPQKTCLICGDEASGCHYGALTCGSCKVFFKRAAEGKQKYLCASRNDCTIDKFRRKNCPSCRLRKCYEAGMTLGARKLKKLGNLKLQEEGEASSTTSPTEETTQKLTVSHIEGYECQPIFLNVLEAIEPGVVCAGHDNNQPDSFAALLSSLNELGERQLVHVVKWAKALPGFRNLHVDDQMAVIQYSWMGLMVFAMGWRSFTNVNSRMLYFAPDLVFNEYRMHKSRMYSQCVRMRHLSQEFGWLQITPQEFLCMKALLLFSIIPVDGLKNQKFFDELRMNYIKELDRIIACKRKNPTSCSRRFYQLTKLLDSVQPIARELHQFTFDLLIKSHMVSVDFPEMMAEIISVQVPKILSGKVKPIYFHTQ

Assay [17] has as its system thyroid hormone receptor (rat, GH3 cells). In words: qHTS assay to identify small molecule agonists of the thyroid receptor (TR) signaling pathway (AID 743066; calls by dose curve).
Assay [18] in a line: qHTS assay to identify small molecule antagonists of the estrogen receptor alpha (ER-alpha) signaling pathway using the BG1 cell line (AID 743080; calls by dose curve;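 also: BG1 cells stimulated with 17beta-estradiol alongside compound; series mostly up to about 70 µM; nearly all actives have a fitted effect of over 25% in size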). Put shortly: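 BG1-Luc-4E2 cells (endogenous full-length ER-alpha, stable 4×ERE-luciferase) were starved 5 days in phenol-red-free medium with 10% charcoal-stripped FBS, plated 24 h, then given compound plus 17beta-estradiol for 21.5 h at 37 C; ONE-Glo luminescence read after 30 min.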

The target of assay [19] is Androgen receptor (Homo sapiens) (UniProt P10275). In words: qHTS assay to identify small molecule agonists of the androgen receptor (AR) signaling pathway (AID 743036; active = well fitted activation curve with a large enough effect in the signal ratio in the repeat runs, with a control signal flat, not every such curve was filed as active; inconclusive = weak or mixed curves, or effect the other way; inactive = no such curve, though single readings can be large or run the other way; the % refers to the signal ratio). Put shortly: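 Following a 4 h settling period, AR-UAS-bla HEK293 cells were dosed with compounds for 16 h at 37C. A 2 h room-temperature incubation with LiveBLAzer B/G FRET substrate preceded the fluorescence measurement.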

On to `CCCCCCCCCCCCOC(=O)c1ccc(O)cc1`, for which the Potency was 24.7 µM (active) in assay [1]; 30.9 µM (active) in assay [8]; 27.5 µM (active) in [9]; 44 µM [inconclusive] (active) in assay [10]; 30.9 µM (active) with Aromatase (Homo sapiens). Moreover, the Potency entry in [2], in assay [3], in assay [4], in [5], in assay [6] and in assay [7] was “inactive” throughout. The Potency result in assay [11], in [12], in assay [13] and in assay [14] was “inactive” each time.

Take `Cc1cc(=O)oc2cc(O)cc(O)c12`: the Potency entry in assay [1], in assay [2], in [3], in assay [15], in assay [7] and in [9] was “inactive” each time. Further, the Potency entry (in assay [10]; in [11]; in assay [12]; in assay [18]; with Aromatase (Homo sapiens)) was “inactive” throughout. The call in [16] and in assay [17] was inactive.

Take `C/C=C/C=C/COC(=O)C(C)C`: the Potency entry in assay [1], in assay [6], in [11] and in assay [14] was “inactive” each time. In addition, the Potency was 13.7 µM (active) in assay [2], 13.7 µM (active) in [3], 17.2 µM (active) in [4] and 68.6 µM (active) with Aromatase (Homo sapiens). In addition, in assay [17], the call was inactive.

In the case of `O=C1CCc2cc(OCCCCc3nnnn3C3CCCCC3)ccc2N1`, the Potency entry in assay [1], in assay [2], in assay [3], in assay [15], in assay [6] and in [8] was “inactive” throughout. The Potency entry in assay [9], in [10], in assay [11], in [12], in [13] and in [14] was “inactive” throughout. Moreover, in the assay with Aromatase (Homo sapiens), the Potency result was “inactive”. The result in assay [17] was inactive.

Regarding `c1ccc(C(O[C@@H]2CCCN(CCc3ccc4c(c3)OCO4)C2)c2ccccc2)cc1`, the Potency result in assay [1], in [6], in [10], in assay [12] and in assay [14] was “inactive” in each case. The Potency in assay [2] is 38.6 µM (active); in assay [3] it was 30.6 µM (active); in assay [4], 30.6 µM (active); in assay [8] it was 24.3 µM (active); in assay [9], 30.6 µM (active).

On to `CC(C)(C)NSc1nc2ccccc2s1`, for which the Potency entry in assay [1], in assay [2], in assay [3], in assay [4], in assay [6] and in assay [7] was “inactive” throughout. The Potency result in assay [8], in [10], in assay [11], in assay [12], in [13] and in assay [18] was “inactive” in each case. For the same compound, the Potency entry in assay [14] was “inactive”. Moreover, the Potency in assay [5] is 55.9 µM (active). In assay [16], the call was inactive.

On to `CC(CO)Oc1ccccc1` (stereo unspecified), for which the Potency result in assay [1], in [2], in assay [3], in assay [4], in assay [5] and in [19] was “inactive” in each case. In addition, the Potency result in assay [6], in assay [7], in assay [8], in [9], in assay [10] and in assay [11] was “inactive” throughout. The Potency entry (in assay [12]; in assay [13]; in [18]; in assay [14]; with Aromatase (Homo sapiens)) was “inactive” throughout. In addition, the call in assay [16] and in [17] was inactive.

As to `CCN1C(=O)c2ccccc2C1Nc1ccc(OCCN2CCCCC2)cc1` (stereo unspecified), the Potency result in [1], in assay [3], in assay [15], in assay [5], in assay [19] and in assay [6] was “inactive” each time. In addition, the Potency entry in assay [7], in assay [8], in assay [10], in [11], in assay [12] and in [13] was “inactive” each time. Besides, the Potency result (in [18]; with Aromatase (Homo sapiens)) was “inactive” throughout. Also, in assay [2], the Potency is 26.6 µM (active). Further, the outcome in [16] and in assay [17] was inactive.

For `CC(=O)c1ccc(C(C)=O)cc1`, the Potency result in assay [1], in assay [2], in [3], in assay [4], in [5] and in [19] was “inactive” in each case. Besides, the Potency entry in assay [6], in [7], in [8], in assay [9], in assay [11] and in assay [14] was “inactive” in each case. Also, the Potency entry with Aromatase (Homo sapiens) was “inactive”. Moreover, the compound was classed as inactive in assay [16] and in [17].

As for `COc1cc2nc(N3CCN(C(=O)c4ccco4)CC3)nc(N)c2cc1OC`, the Potency entry in assay [1], in assay [11], in assay [12], in assay [13], in [18] and in assay [14] was “inactive” in each case. Further, the Potency was 10.6 µM (active) in [2]; 13.3 µM (active) in assay [3]; 13.3 µM (active) in assay [4]; 8.41 µM (active) in assay [8]; 8.41 µM (active) in assay [9].

On to `O=S(=O)(O)c1ccc(N=Nc2c(O)ccc3ccccc23)cc1`, for which the Potency entry in assay [1], in [10], in assay [11], in [12] and in assay [13] was “inactive” each time. The Potency in assay [2] is 61.1 µM (active); in assay [3] it was 30.6 µM (active); in [4], 54.5 µM (active); in assay [6], 27.3 µM (active); in [8], 30.6 µM (active); in assay [14], 27.3 µM (active). For the same compound, the result in assay [17] was inactive.

For `CN(C)Cc1cc(C(C)(C)C)c(O)c(C(C)(C)C)c1`, the Potency entry (in assay [1]; in assay [6]; in assay [11]; with Aromatase (Homo sapiens)) was “inactive” throughout. The Potency in assay [2], in [3] and in assay [4] was 17.2 µM (active) in each case. Moreover, in assay [17], the compound was classed as inactive.

As for `CN1CCN(Cc2cc(-c3ccc4[nH]c(=O)oc4c3)co2)[C@@H](c2ccc(F)cc2)C1`, the Potency result in [1], in [6], in [11] and in assay [12] was “inactive” in each case. In addition, the Potency is 14.8 µM (active) in assay [2]; 16.6 µM (active) in [3]; 14.8 µM (active) in assay [4]; 46.7 µM (active) in assay [8]; 47.1 µM [inhibitor] (active) in assay [10].

Take `COc1ccc2cc1Oc1ccc(cc1)C[C@H]1c3c(cc4c(c3Oc3cc5c(cc3OC)CCN(C)[C@@H]5C2)OCO4)CCN1C`: the Potency entry in assay [1], in [7], in assay [10], in assay [11], in assay [12] and in [13] was “inactive” each time. The Potency result (in assay [18]; in the assay with Aromatase (Homo sapiens)) was “inactive” each time. The Potency in assay [2] is 7.5 µM (active); in assay [3], 8.41 µM (active); in [4] it was 8.41 µM (active); in assay [8], 13.3 µM (active). Further, the compound was called inactive in assay [16].

As for `O=C(/C=C/c1ccc(O)c(O)c1)O[C@@H](C(=O)O)[C@@H](OC(=O)/C=C/c1ccc(O)c(O)c1)C(=O)O`, the Potency entry in [1], in [2], in [3], in assay [4], in [15] and in [8] was “inactive” throughout. The Potency result (in assay [11]; in [14]; in the assay with Aromatase (Homo sapiens)) was “inactive” in each case. In addition, the call in assay [17] was inactive.

On to `C#C[C@]1(OC(C)=O)CC[C@H]2[C@@H]3CCC4=C/C(=N/O)CC[C@@H]4[C@H]3CC[C@@]21CC`, for which the Potency in assay [1] is 21.3 µM (active); in assay [2], 9.44 µM (active); in [3], 13.3 µM (active); in assay [4], 10.6 µM (active); in assay [12], 0.952 µM [inconclusive] (active); in assay [13], 0.106 µM (active). Also, in the assay with Aromatase (Homo sapiens), the Potency was 23.7 µM (active). In addition, the Potency entry in assay [6], in assay [11], in [18] and in [14] was “inactive” in each case.

These data come from PubChem BioAssay (Tox21).
